Screening results (PubChem)
Only a selection was taken, and hits are over-represented in it overall.
FBPA Giardia inh: qHTS Assay for Inhibitors of Fructose-1,6-bisphosphate Aldolase from Giardia Lamblia. A8B2U2. purified Giardia FBPA. Potency, µM (highest dose often 59.6 µM), inactives show at the highest dose activity, negative = inhibition, actives largely listed as inhibitors. 290,000 tested, 0.71% active. AID 2451, 2010; also: potency is read from the fitted curve at half-maximal effect; % is scaled to controls: 0 for no effect and ±100 for the full control effect; nearly all actives have a fitted effect of over 55% in size
Target sequence (A8B2U2 whole entry, looked up): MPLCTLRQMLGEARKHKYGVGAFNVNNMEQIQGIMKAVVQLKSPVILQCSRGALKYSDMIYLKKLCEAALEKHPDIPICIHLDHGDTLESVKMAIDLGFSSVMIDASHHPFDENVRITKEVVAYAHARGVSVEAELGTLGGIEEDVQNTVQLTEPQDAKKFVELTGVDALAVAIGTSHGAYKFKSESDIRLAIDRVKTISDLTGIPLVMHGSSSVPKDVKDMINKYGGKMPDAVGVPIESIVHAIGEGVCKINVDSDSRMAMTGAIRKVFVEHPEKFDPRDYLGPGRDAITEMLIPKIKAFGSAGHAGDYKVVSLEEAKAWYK
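40 nM FBPA preincubated 10 min at RT with compound (up to 57.5 uM final), then substrate plus GAPDH/TPI/NAD/arsenate coupling and diaphorase/resazurin added. Fluorescence read after 20 min at RT, 525/598 nm.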
Tb PYK inh: qHTS of Trypanosoma Brucei Inhibitors; TbPYK enzyme, Kinase-Glo Plus ATP luminescence, 45 min; pyruvate kinase (Trypanosoma brucei), Q57TT1; Potency, µM (top dose mostly 76.8 µM), for the others: at the highest dose activity, negative = inhibition, hits mostly inhibitors; 410,000 tested, 0.12% active; also: potency is read from the fitted curve at half-maximal effect; % is scaled to controls: 0 for no effect and ±100 for the full control effect; nearly all actives have a fitted effect of over 50% in size
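Quantitative HTS: titrated library compounds versus trypanosomal pyruvate kinase in TEA buffer (pH 7.2) containing KCl, MgCl2, BSA and Tween-20. Reactions were initiated with ADP, 130 uM final. Kinase-Glo Plus luminescence was read after 45 min at RT.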
RE007 growth inh: qHTS Assay for Inhibitors of the HIV-1 protein Vpr; S. pombe RE007 Vpr strain, BacTiter-Glo ATP luminescence, 24 h; Potency, µM (doses to about 92.2 µM), for inactives: top-dose activity change, negative = less growth, most hits filed as inhibitors; 360,000 tested, 0.21% active; AID 651644, 2012; active = well fitted falling curve with a large enough effect; inconclusive = small, poorly fitted or top-dose-only effect; inactive = no such curve, though single readings can be large or run the other way; also: potency is read from the fitted curve at half-maximal effect; % is scaled to controls: 0 for no effect and ±100 for the full control effect; nearly all actives have a fitted effect of over 50% in size
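Fission yeast RE007 carrying one integrated HIV-1 vpr copy, seeded at OD 0.01 in PMG+AL medium with 23 nL pinned compound. Grown 24 h at 30 degrees; viability read by BacTiter-Glo luminescence after 5 min.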
LmPK inh: qHTS Assay for Inhibitors of Leishmania Mexicana Pyruvate Kinase (LmPK). Q27686. purified LmPK, Kinase-Glo ATP luminescence, 1 h. Potency, µM (doses to about 57.5 µM), inactives show at the top dose activity change, negative = inhibition, hits mostly inhibitors. 290,000 tested, 0.37% active. AID 1721, 2009; also: potency is read from the fitted curve at half-maximal effect; % is scaled to controls: 0 for no effect and ±100 for the full control effect
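qHTS format; LmPK 0.1 nM; substrates PEP 0.5 mM and ADP 0.1 mM. One-hour room-temperature incubation, then coupled luciferase luminescence; 0.5 nM enzyme wells mark activation.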
Shiga inhibitor: A qHTS for Small Molecule Inhibitors of Shiga Toxin | inhibition, % at 38.7 µM | 290,000 tested, 9.2% active | AID 2315, 2010 | Vero cells, Shiga toxin protein synthesis inhibition reporter; in the data active = inhibition mostly above about 28%, no sharp cut-off; inactive = mostly below about 43%; also: 0% is about no effect
CHX counter: Cycloheximide Counterscreen for Small Molecule Inhibitors of Shiga Toxin. cell reporter, cycloheximide protein synthesis inhibition counterscreen. max response, %. 300,000 tested, 12% active. AID 2314, 2010; in the data active = max response mostly above about 13%, no sharp cut-off; inactive = mostly below about 14%; also: read at 38.3 µM for the half of the compounds with a filed dose; 0% is about no effect
* = called active by the depositor; i = inactive; ? = inconclusive; · = no result given; [ ] = another dose, or the depositor's remark. Unless noted, calls follow the shape of the dose curve; as a rule, active = well fitted curve in the direction sought with a large enough effect; inconclusive = small, poorly fitted or top-dose-only effect, or another doubt; inactive = no such curve, though single readings can be large; an effect the other way counts as inactive or inconclusive.

SMILES	FBPA Giardia inh	Tb PYK inh	RE007 growth inh	LmPK inh	Shiga inhibitor	CHX counter
Cn1nc(NC(=O)C(F)(F)F)c2ncc(-c3ccc(Cl)cc3)nc21	6%	1%	·	0%	68*	41*
CCc1c(C)sc(NC(=O)C2CC(c3c(F)cccc3Cl)=NO2)c1C#N (configuration not stated)	-4%	3%	-12%	-3%	11	9
COc1ccc(NC(=O)C2C3C=CC(O3)C2C(=O)O)cc1 (configuration not stated)	-5%	1%	-5%	-2%	1	1
Cc1cccc(NC(=S)NNC(=S)NCc2ccccc2)c1	18%	-17%	-9%	7%	49	44*
COc1nc(NCc2ccco2)nc(NC2CCCCC2)n1	2%	-2%	-6%	0%	42	26*
CSc1ccccc1OCc1cc(C(=O)N(C)CCn2nc(C)cc2C)no1	·	0%	1%	-7%	30*	31*
CCCCC1C2C(=O)N(c3ccc(C)cc3)C(=O)C2ON1c1ccccc1 (configuration not stated)	-4%	7%	7%	2%	104*	35*
CCOC(=O)c1cnc(SCC(=O)Nc2ccc(N3CCOCC3)cc2)nc1N	-2%	·	·	-7%	-3	-3
COc1cc(-c2ccc(N=Nc3ccc4c(S(=O)(=O)O)cc(S(=O)(=O)O)c(N)c4c3O)c(OC)c2)ccc1N=Nc1ccc2c(S(=O)(=O)O)cc(S(=O)(=O)O)c(N)c2c1O	14µM*	·	·	·	·	·
CCOC(=O)c1ccc(-n2c(CCC(=O)O)ccc2-c2ccc(Br)cc2)cc1	·	3%	·	·	·	·
O=C(Nc1nccs1)c1cncc(Br)c1	-4%	-4%	14%	-5%	96*	48*
CCn1c(C)nc2cc(C(=O)NNC(=S)Nc3ccc(C)cc3)ccc21	9%	-27%	-13%	-2%	25	12
N#Cc1cc2c([nH]c1=O)CCCC2	4%	-4%	11%	-5%	1	-5
O=C(c1ccc(Cl)cc1)N1CCC(c2nc3ccccc3o2)CC1	·	1%	·	·	·	·
CCOC(=O)c1c(-c2ccc(C)s2)csc1NC(=O)c1cccs1	1%	-14%	-3%	-1%	6	-4
CCCCCCCCN1CC(Cc2cc3ccccc3c3ccccc23)N(c2ccccc2)c2ccccc2C1=O (configuration not stated)	·	·	-5%	·	·	·
O=C(Nc1ccc(-c2cn3c(n2)SCC3)cc1)c1ccc2ccccc2n1	-14%	-2%	-24%	-2%	48*	50*
CCSc1nc2c(cnn2-c2ccccc2)c(=O)n1N	-3%	-10%	-12%	-14%	50*	46*
CCc1nnc(NC(=O)c2sc3nc4c(cc3c2N)CCCCCC4)s1	10%	-4%	-8%	5%	59	13*
C(=C/c1nccc2c1[nH]c1ccccc12)/c1ccc2c(c1)OCO2	-9%	-5%	39%	-9%	40*	37
N#Cc1nc(-c2ccco2)oc1N1CCc2ccccc2C1	-13%	-18%	19%	-1%	91*	25*
COc1ccc(NC(=O)C2CCCN(S(C)(=O)=O)C2)cc1Cl (configuration not stated)	6%	0%	9%	-6%	9	0
Cc1csc(NC(=O)c2nn(C)c(C)c2[N+](=O)[O-])n1	0%	-1%	1%	-11%	52*	25*
COc1ccc2[nH]c(=O)c(-c3nnn(-c4ccc(Cl)nc4)n3)cc2c1	·	-9%	5%	·	·	·
O=C(O)c1cccc(-n2cc(-c3cccc(C(F)(F)F)c3)cn2)c1	8%	4%	·	2%	118*	54*
SMILES	FBPA Giardia inh	Tb PYK inh	RE007 growth inh	LmPK inh	Shiga inhibitor	CHX counter
O=C(N=Nc1c(O)n(Cc2ccccc2)c2ccccc12)c1ccc(O)cc1	-10%	-4%	·	-4%	60*	64*
CC(C)C[C@@H]1CN(CCCC[C@H]2CNC(=O)C(=O)N2CCC2CCCCC2)C(=O)C(=O)N1Cc1ccccc1	·	-1%	-2%	·	·	·
COC(=O)[C@@H]1O[C@@H](c2c(OC)c(OC)c(C)c(OC)c2OC)[C@H](C)[C@@H](O)[C@@H]1C	1%[12.9 µM]	·	·	·	·	·
Cc1ccc(CNC(=O)c2ccc3nc(N4CCCCC4)sc3c2)cc1	·	4%	·	·	·	·
Clc1ccc2c(c1)CNc1c(ncnc1N1CCOCC1)O2	1%	-2%	-7%	-2%	-14	12*
Cc1cc(NC2CCCCC2)nc(-c2ccccc2O)n1	-26%	4%	-11%	4%	44	15*
Cc1cccn2c(=O)cc(COc3ccc(NC(=O)c4cccc(F)c4)cc3)nc12	·	4%	·	·	·	·
O=C(Nc1cccc2cccnc12)c1cc(F)c(F)cc1Cl	-6%	1%	-10%	1%	·	29*
Cc1ccc(C(=O)Nc2sc3c(c2C(=O)O)CCCCC3)o1	15%	-5%	?	?	54*	37*
CCCc1nn(C)c(C(=O)Nc2ccc(C)c(C)c2)c1Cl	0%	-7%	7%	1%	92*	32*
O=C1/C(=C/C=C/c2ccccc2)Oc2c1ccc(O)c2CN1CCN(CCO)CC1	-8%	1%	-18%	-6%	20	10
Cc1cc(=O)[nH]c(SCCOc2ccc3c(c2)CCC3)n1	-18%	-2%	10%	0%	8	14
O=C(c1cc(-c2ccc(Cl)c(Cl)c2)on1)N1CCOCC1	-1%	-3%	-3%	-1%	45*	17*
Cn1c(-c2ccc(F)cc2)cnc1NCc1cccc([N+](=O)[O-])c1	?	15%	-8%	-7%	-4	-3
O=C(CSc1ccccc1)Nc1ccccc1C(=O)O	3%	0%	-18%	-17%	88*	27*
CC(=O)Nc1c(C(=O)O)oc2ccc(Cl)cc12	16%	7%	10%	0%	-10	-1
OCCN(CC#CCC(O)(c1ccccc1)C1CCCC1)CCO (configuration not stated)	-1%	-4%	-4%	3%	-8	-1
COc1ccc(NC(=O)c2cc(-c3cccs3)on2)cc1	3%	-1%	-9%	-3%	73*	29*
C#CCNC(=O)C1=C[C@H](c2ccc(C(F)(F)F)cc2)C[C@H](OCCCCO)O1	?	6%	6%	4%	42	8.6*
COc1cccc(C(=O)Nc2ccc(C(=O)c3ccccc3)cc2)c1	-9%	-2%	-9%	-7%	·	36*
Cc1cccc(Nc2ncnc3c2cnn3C)c1	-1%	-4%	-7%	-1%	31	9
O=C(CSc1nnc(-c2ccc3c(c2)OCO3)o1)Nc1ncc(Cl)cc1Cl	0%	-7%	1%	1%	31*	19*
